Source: PubChem BioAssay (Tox21)
Where “and” joins values, the source holds several entries; their conditions need not be identical. Identical values can stand only once. Results filed as inconclusive are left out. Where a call stands in place of a potency, no number is given. Calls of active or inactive are those of the source. Calls follow the shape of the full dose curve.

Test: qHTS assay to identify small molecule antagonists of the estrogen receptor alpha (ER-alpha) signaling pathway using the BG1 cell line (AID 743080);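 also: BG1 cells stimulated with 17beta-estradiol alongside compound; nearly all actives have a fitted effect of over 25% in size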
Conditions: BG1Luc4E2 ERE-luciferase antagonist mode, luminescence; series mostly up to 70.3 µM
Source text: National Center for Advancing Translational Sciences [NCATS]
NIH Chemical Genomics Center [NCGC]
U.S. Environmental Protection Agency [EPA]
National Institutes of Environmental Health Sciences [NIEHS]
National Toxicology Program [NTP]
U.S. Food and Drug Administration [FDA]
Estrogen receptor (ER), a nuclear hormone receptor, plays an important role in development, metabolic homeostasis and reproduction. Endocrine disrupting chemicals (EDCs) and their interactions with steroid hormone receptors like ER causes disruption of normal endocrine function. Therefore, it is important to understand the effect of environmental chemicals on the ER signaling pathway. To identify ER antagonists, BG1-Luc-4E2 cell line (provided by Dr. Michael Denison from University of California) has been used to screen the Tox21 10K compound library. BG1Luc4E2 cell line endogenously expresses full-length ER-alpha and is stably transfected with a plasmid containing four estrogen responsive elements (ERE) upstream of a luciferase reporter gene.
Tox21 Assay Protocol Summary:
BG1-Luc-4E2 cells were cultured in phenol red free assay medium containing 10% charcoal stripped FBS for 5 days before the assay was performed. The cells were dispensed at 4,000 cells/4 uL of assay medium per well into white wall/solid-bottom 1536-well plates using a Multidrop Combi (ThermoFisher Scientific, Waltham, MA) dispenser. The assay plates were incubated at a 37C and 5% CO2 for 24 h, and then 23 nL of compounds dissolved in DMSO, positive controls or DMSO only was transferred to the assay plate using a Pintool station (Kalypsys, San Diego, CA), followed by addition of 1 uL of 17beta-estradiol in assay medium using a Flying Reagent Dispenser (Aurora Discovery, San Diego, CA). After the plates were incubated at 37 C and 5% CO2 for 21.5 h, 1 uL of CellTiter-Fluor reagent (Promega, Madison, WI) of measuring cytotoxicity was added using Flying Reagent Dispenser (FRD) to each well. The assay plates were incubated at 37 C and 5% CO2 for additional 30 min and the fluorescence intensity was quantified by a ViewLux plate reader (PerkinElmer, Shelton, CT). For measuring luciferase reporter gene activity, 4 uL of ONE-Glo reagent (Promega) was added to each plate using an FRD and luminescence was quantified by a ViewLux plate reader after 30 min incubation at room temperature.
Potency is read from the fitted curve at half-maximal effect.

Compound	Potency
O=C(O)c1ccc2c(c1)C(=O)OC2=O	inactive
CN(C)CCCN	inactive
CC(c1cc2ccccc2s1)N(O)C(N)=O (stereo not given)	inactive
Cc1cc(C)c(C)cc1C	inactive
COc1cc(Cc2cnc(N)nc2N)cc(OC)c1OC	inactive
COc1ccc(NC(C)=O)cc1N	inactive
CC(C)(N)CO	inactive
CC(=O)CC(=O)Nc1ccccc1C	inactive
O=C(O)CCCC[C@@H]1SC[C@@H]2NC(=O)N[C@@H]21	inactive
CCCCCC1=CCCC1=O	inactive
CCc1cccc(C)c1N	inactive
COc1ccc(Nc2ccccc2)c(C)c1	inactive
CCN(CC)CCCC(C)Nc1ccnc2cc(Cl)ccc12 (stereo not given)	inactive
CCCCCCCCCC	inactive
C=CCOC(=O)c1ccccc1C(=O)OCC=C	inactive
C#C[C@]1(O)CC[C@H]2[C@@H]3CCC4=CC(=O)CC[C@@H]4[C@H]3CC[C@@]21C	inactive
CCCCN(CCCC)CCCC	inactive
O=C(OCCOCCOC(=O)c1ccccc1)c1ccccc1	inactive
c1ccc2scnc2c1	inactive
O=C(O)CCCCCCCCCCC(=O)O	inactive

Compound	Potency
CC(=O)c1ccccc1	inactive
CCCCCCCCCCCCS	inactive
Cc1ccc(N(C)C)cc1	inactive
CC(O)COCC(C)O (stereo not given)	inactive
C/C=C1/CC2C=CC1C2 (stereo not given)	inactive
CC(C)c1ccc(S(=O)(=O)O)cc1	inactive
CC1=C(C)S(=O)(=O)CCS1(=O)=O	inactive
CCOC(=O)NNc1nncc2ccccc12	inactive
Cc1ccc2oc(=O)ccc2c1	inactive
C=C(C)C(=O)Nc1ccc(Cl)c(Cl)c1	69.3 µM (active) and 68.3 µM (active)
O=C(O)CC(C(=O)O)C(CC(=O)O)C(=O)O (stereo not given)	inactive
COS(C)(=O)=O	inactive
OCCOCCOCCO	inactive
CCCCCOC(C)=O	inactive
OCc1cccnc1	inactive
O=P(OC(CCl)CCl)(OC(CCl)CCl)OC(CCl)CCl	inactive
CC(=O)Nc1ccccc1	inactive
CCCCC(CC)COC(=O)CCCCC(=O)OCC(CC)CCCC (stereo not given)	inactive
C=C(C)C(=O)O[C@H]1C[C@@H]2CC[C@@]1(C)C2(C)C	inactive
c1ccc2c(c1)ccc1ccccc12	inactive
